The text below walks through data of PMC5540273 (PLoS ONE, 2017).

Holding throughout (details): concentration: 1 μM, replicates: in singlicate; n = 1
In assay [1] the test system is T1, NIM1.
T1 construct: gene MGC42105

For assay [2], the system named is NLK.
The test system of assay [3] is T2, OSR1.
T2 construct: gene OXSR1

Assay [4] concerns PAK1.
Assay [5] deals with PAK2.
Assay [6] deals with PAK3.
Assay [7] has as its system PAK4.
The subject of assay [8] is PAK6.
Assay [9] has as its system PAK7.
Assay [10] concerns T3, PCTK1.
T3 construct: gene CDK16

Assay [11] concerns T4, PCTK2.
T4 construct: gene CDK17

For assay [12], the system named is T5, PCTK3.
T5 construct: gene CDK18

Assay [13] has as its system PDGFRA.
Assay [14] has as its system PDGFRB.
Assay [15] relates to PDPK1.
Assay [16] relates to PFTAIRE2.
Assay [17] deals with T6, PFTK1.
T6 construct: gene CDK14

The test system of assay [18] is PHKG1.
The test system of assay [19] is PHKG2.
The subject of assay [20] is PIK3C2B.
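Also: KINOMEscan kinase panel screen.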

Take `CCS(=O)(=O)c1ccc(OC)c(Nc2nccc(-c3c(-c4cccc(NC(=O)c5c(F)cccc5F)c4)nn4ncccc34)n2)c1` [GSK326180]: the “%Inh” value came out at 7% in assay [1]; 48% in [2]; 9% in assay [3]; 0% in assay [4]; 0% in assay [5]; 14% in assay [6]. Also, the “%Inh” value in [7] was found to be 0%; in assay [8] it was 11%; in assay [9], 3%; in assay [10] it was 2%; in assay [11], 0%; in [12], 18%. The “%Inh” value in assay [13] stood at 0%; in [14], 40%; in assay [15], 0%; in assay [16], 27%; in [17], 17%; in assay [18], 1%. Moreover, the “%Inh” value in assay [19] and in assay [20] was 0% each time.

As for `O=C(Nc1cccc(-c2nn3ccccc3c2-c2ccnc(Nc3cccc(F)c3)n2)c1)c1c(F)ccc(F)c1Cl` [GSK357952], the “%Inh” value in [1] is listed as 7%; in [2], 46%; in assay [3] it was 2%; in assay [4] it was 0%; in assay [5] it was 2%; in assay [6], 16%. Further, the “%Inh” value stood at 0% in assay [7]; 0% in assay [8]; 15% in assay [9]; 0% in [10]; 0% in assay [11]; 9% in assay [12]. For the same molecule, the “%Inh” value in [13] was determined as 18%; in assay [14], 99.7%; in [15] it was 36%; in [16], 20%; in [17] it was 2%; in [18], 0%. Besides, the “%Inh” value in [19] and in assay [20] was 0% in each case.

As for `c1ccc(-c2n[nH]cc2Nc2ccnc3ccccc23)nc1` [GW694077], the “%Inh” value in assay [1] came to 25%; in [2] it was 53%; in assay [3], 7%; in assay [4], 6%; in [5] it was 50%; in assay [6], 1%. The “%Inh” value was 20% in assay [7]; 0% in assay [8]; 2% in [9]; 4% in assay [10]; 0% in assay [11]; 9% in [12]. Besides, the “%Inh” value in assay [13] stood at 20%; in [14], 65%; in [15], 0%; in assay [16] it was 16%; in assay [17], 18%; in assay [18], 0%. The “%Inh” value in [19] is on record as 30%; in [20], 29%.

Consider `NCCCC(NC(=O)c1cc(Br)c(-c2ccnc3[nH]ccc23)s1)c1ccccc1.O=C(O)C(F)(F)F.O=C(O)C(F)(F)F` (stereo not drawn) [GSK1287544], for which the “%Inh” value was determined as 15% in assay [1]; 0% in assay [2]; 57% in assay [3]; 2% in assay [4]; 41% in assay [5]; 67% in assay [6]. For the same molecule, the “%Inh” value in [7] came to 2%; in assay [8] it was 56%; in assay [9], 29%; in assay [10], 10%; in assay [11], 0%; in assay [12] it was 0%. In addition, the “%Inh” value in assay [13] turned out to be 0%; in [14], 28%; in assay [15] it was 14%; in assay [16], 25%; in assay [17], 0%; in assay [18], 0%. Further, the “%Inh” value in assay [19] and in assay [20] was 0% in each case.

For the molecule `COc1cc(Nc2ncc3c(C)nc(-c4cc5ccccc5[nH]4)n3n2)cc(OC)c1OC` [GW869516], the “%Inh” value in assay [1] turned out to be 0%; in assay [2], 0%; in assay [3], 0%; in assay [4], 5%; in [5], 22%; in assay [6], 69%. For the same molecule, the “%Inh” value in [7] was 33%; in assay [8] it was 23%; in assay [9], 28%; in assay [10], 0%; in [11], 32%; in assay [12], 6%. Besides, the “%Inh” value in assay [13] was 0%; in assay [14] it was 29%; in [15], 0%; in assay [16], 0%; in assay [17], 4%; in assay [18], 27%. Besides, the “%Inh” value in assay [19] and in [20] was 0% throughout.

With `Cn1cc(-c2[nH]c3cc(NC(=O)[C@H](N)C4CCCCC4)cc4c3c2C=NNC4=O)cn1`, the “%Inh” value in [1] turned out to be 96.8%; in assay [2], 0%; in [3], 17%; in assay [4] it was 27%; in assay [5] it was 25%; in [6], 83%. Moreover, the “%Inh” value in assay [7] is recorded as 99.5%; in assay [8], 99.2%; in assay [9], 97.9%; in assay [10] it was 8%; in assay [11], 0%; in [12], 0%. The “%Inh” value in assay [13] is reported as 99.7%; in assay [14] it was 100%; in assay [15], 75%; in assay [16], 5%; in assay [17], 5%; in [18], 65%. For the same molecule, the “%Inh” value in assay [19] was found to be 23%; in assay [20] it was 49%.

Turning to `CCc1ccc(-c2ccc3c(c2)-c2c(cnn2C)S(=O)(=O)N3C)cc1`, the “%Inh” value is 0% in [1]; 11% in assay [2]; 0% in [3]; 0% in assay [4]; 2% in assay [5]; 0% in assay [6]. For the same molecule, the “%Inh” value in assay [7] came out at 1%; in [8] it was 9%; in assay [9], 0%; in assay [10], 0%; in assay [11], 10%; in assay [12], 0%. Further, the “%Inh” value in [13] was 0%; in assay [14] it was 6%; in assay [15], 4%; in assay [16], 0%; in assay [17], 0%; in [18], 5%. The “%Inh” value is on record as 0% in assay [19] and 8% in [20].

As to `CN1CCN(Cc2cccc(-c3ccc4c(Nc5ccc(Oc6ccccc6)cc5)ccnc4c3)c2)CC1` [GW578342], the “%Inh” value in assay [1] came out at 22%; in assay [2], 41%; in [3] it was 4%; in assay [4] it was 16%; in [5], 0%; in assay [6], 29%. In addition, the “%Inh” value in assay [7] is listed as 0%; in [8], 0%; in assay [9] it was 0%; in assay [10], 0%; in assay [11] it was 69%; in assay [12] it was 20%. The “%Inh” value in assay [13] turned out to be 94.3%; in assay [14], 98.9%; in assay [15], 0%; in assay [16] it was 14%; in [17], 23%; in assay [18], 1%. Further, the “%Inh” value in [19] and in [20] was 0% each time.

For the molecule `CCCCc1nn2ncccc2c1-c1ccnc(Nc2ccc(N3CCN(C)CC3)cc2)n1` [GW684941], the “%Inh” value in [1] amounted to 47%; in assay [2] it was 54%; in assay [3], 12%; in assay [4] it was 23%; in [5], 0%; in assay [6] it was 0%. The “%Inh” value in assay [7] stood at 0%; in assay [8] it was 48%; in assay [9], 1%; in assay [10], 26%; in assay [11] it was 37%; in [12], 16%. Besides, the “%Inh” value in assay [13] is on record as 98.8%; in [14], 100%; in assay [15], 0%; in assay [16] it was 0%; in [17], 0%; in [18] it was 20%. Moreover, the “%Inh” value in assay [19] is reported as 4%; in assay [20], 66%.
